Several values for one entry are separate records, joined by “and”; a condition that tells them apart may be missing. Identical values can stand only once. Where a structure was tested more than once in an assay, its records may differ in their call. Activity calls are given as the source filed them. A call without a number means that no potency is given here. Unless noted, calls come from the whole dose curve; as a rule, active = well fitted curve in the direction sought with a large enough effect in the repeat runs; inconclusive = weak or mixed curves; inactive = no such curve, though single readings can be large; an effect the other way counts as inactive or inconclusive.
Legend:
[1] = qHTS assay to identify small molecule antagonists of the glucocorticoid receptor (GR) signaling pathway - cell viability counter screen (AID 720693); note: nearly all actives have a fitted effect of over 55% in size; note: potency is the fitted concentration of half-maximal effect
[2] = qHTS assay for identifying genotoxic compounds that show differential cytotoxicity against isogenic chicken DT40 cell lines with known DNA damage response pathways - wild type cell line (AID 743012); note: nearly all actives have a fitted effect of over 60% in size; note: potency is the fitted concentration of half-maximal effect
In short: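 CellTiter-Glo luminescence readout of viability in wild type DT40 cells after 40 h compound exposure at 37 C/5% CO2; 300 cells/well; reagent incubated 30 min at room temperature before reading.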

[3] = qHTS assay for identifying genotoxic compounds that show differential cytotoxicity against isogenic chicken DT40 cell lines with known DNA damage response pathways - Rev3 mutant cell line (AID 743014); note: nearly all actives have a fitted effect of over 55% in size; note: potency is the fitted concentration of half-maximal effect
[4] = target: Androgen receptor (Homo sapiens) (UniProt P10275); test: qHTS assay to identify small molecule agonists of the androgen receptor (AR) signaling pathway using the MDA cell line (AID 743040; note: nearly all actives have a fitted effect of over 20% in size); conditions: MDA-kb2 AR-luc cells, MMTV luciferase, 16 h; activity change: at 70.3 µM (top of the series), stronger effect = higher value
In short: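 Agonist activity is measured as luciferase luminescence in human MDA-kb2 cells whose MMTV reporter responds to both AR and GR. Compounds in DMSO incubate 16 h at 37C, 0% CO2, and ONE-Glo is read after 30 min.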

[5] = qHTS assay to identify small molecule antagonists of the androgen receptor (AR) signaling pathway using the MDA cell line - cell viability counter screen (AID 743041; note: nearly all actives have a fitted effect of over 45% in size)
In short: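 qHTS viability read-out; MDA-kb2 AR-luc; R1881-stimulated; 16 h exposure at 37C, 0% CO2; CellTiter-Fluor, 30 min; fluorescence intensity.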

[6] = target: Androgen receptor (Homo sapiens) (UniProt P10275); test: qHTS assay to identify small molecule antagonists of the androgen receptor (AR) signaling pathway using the MDA cell line (AID 743042; note: nearly all actives have a fitted effect of over 55% in size; note: potency is the fitted concentration of half-maximal effect)
In short: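 MDA-kb2 cells (human breast carcinoma, stably carrying an MMTV-luciferase reporter responsive to AR and GR) were plated at 3,000 cells/well and preincubated 5 hr at 37C, then given compound plus R1881 agonist for 16 h. ONE-Glo luminescence was read.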

[7] = qHTS assay to identify small molecule antagonists of the thyroid receptor (TR) signaling pathway - cell viability counter screen (AID 743064); note: nearly all actives have a fitted effect of over 50% in size; note: potency is the fitted concentration of half-maximal effect
In short: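 In rat pituitary GH3.TRE-Luc reporter cells co-exposed to compound and 1 nM T3 for 23.5 h, cytotoxicity was assessed with CellTiter-Fluor in the same wells, read by fluorescence.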

[8] = qHTS assay to identify small molecule antagonists of the thyroid receptor (TR) signaling pathway (AID 743065); note: nearly all actives have a fitted effect of over 55% in size; note: potency is the fitted concentration of half-maximal effect
In short: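 GH3.TRE-Luc rat pituitary cells carrying two TR response elements driving luciferase were plated for 4 h, given compound plus 1 nM T3 (final), and incubated 23.5 h at 37 C. ONE-Glo luminescence measured reporter inhibition; CellTiter-Fluor fluorescence tracked cytotoxicity.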

[9] = system: thyroid hormone receptor (rat, GH3 cells); test: qHTS assay to identify small molecule agonists of the thyroid receptor (TR) signaling pathway (AID 743066; calls by dose curve)
[10] = qHTS assay to identify small molecule antagonists of the estrogen receptor alpha (ER-alpha) signaling pathway - cell viability counter screen (AID 743074; calls by dose curve; note: nearly all actives have a fitted effect of over 45% in size)
[11] = target: Estrogen receptor (Homo sapiens) (UniProt P03372); test: qHTS assay to identify small molecule agonists of the estrogen receptor alpha (ER-alpha) signaling pathway (AID 743075; calls by dose curve; note: potency is the fitted concentration of half-maximal effect)
[12] = target: Estrogen receptor (Homo sapiens) (UniProt P03372); test: qHTS assay to identify small molecule agonists of the estrogen receptor alpha (ER-alpha) signaling pathway using the BG1 cell line (AID 743079); note: nearly all actives have a fitted effect of over 20% in size; note: potency is the fitted concentration of half-maximal effect
[13] = qHTS assay to identify small molecule antagonists of the estrogen receptor alpha (ER-alpha) signaling pathway using the BG1 cell line - cell viability counter screen (AID 743081);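 note: compound given together with 17beta-estradiol as the ER stimulus; nearly all actives have a fitted effect of over 45% in size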
Aromatase (Homo sapiens) = Aromatase (Homo sapiens) (UniProt P11511); test: qHTS assay to identify aromatase inhibitors (AID 743083); note: nearly all actives have a fitted effect of over 55% in size; note: potency is the fitted concentration of half-maximal effect
[14] = qHTS assay to identify aromatase inhibitors - cell viability counter screen (AID 743084); note: potency is the fitted concentration of half-maximal effect
[15] = qHTS assay to identify small molecule antagonists of the androgen receptor (AR) signaling pathway - cell viability counter screen (AID 743033; note: nearly all actives have a fitted effect of over 45% in size; note: potency is the fitted concentration of half-maximal effect)
[16] = target: Estrogen receptor (Homo sapiens) (UniProt P03372); test: qHTS assay to identify small molecule antagonists of the estrogen receptor alpha (ER-alpha) signaling pathway (AID 743069; active = well fitted curve in the direction sought with a large enough effect in the signal ratio in the repeat runs, not every such curve was filed as active; inconclusive = weak or mixed curves, or effect the other way; inactive = no such curve, though single readings can be large or run the other way; the % refers to the signal ratio)
In short: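 Screening used a UAS-driven beta-lactamase reporter integrated into HEK293 cells expressing ER-alpha, stimulated with 17beta-estradiol alongside test compounds over 18 hr at 37C; signal came from LiveBLAzer B/G FRET fluorescence.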

[17] = qHTS assay to identify small molecule antagonists of the estrogen receptor alpha (ER-alpha) signaling pathway using the BG1 cell line (AID 743080; calls by dose curve;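 note: BG1 cells stimulated with 17beta-estradiol alongside compound; nearly all actives have a fitted effect of over 25% in size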)
In short: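 BG1-Luc-4E2 cells (endogenous full-length ER-alpha, stable 4×ERE-luciferase) were starved 5 days in phenol-red-free medium with 10% charcoal-stripped FBS, plated 24 h, then given compound plus 17beta-estradiol for 21.5 h at 37 C; ONE-Glo luminescence read after 30 min.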

[18] = qHTS assay for identifying genotoxic compounds that show differential cytotoxicity against isogenic chicken DT40 cell lines with known DNA damage response pathways - Rad54/Ku70 mutant cell line (AID 743015); note: nearly all actives have a fitted effect of over 60% in size; note: potency is the fitted concentration of half-maximal effect
[19] = target: Androgen receptor (Homo sapiens) (UniProt P10275); test: qHTS assay to identify small molecule antagonists of the androgen receptor (AR) signaling pathway (AID 743035; active = well fitted inhibition curve with a large enough effect in the signal ratio in the repeat runs, not every such curve was filed as active; inconclusive = weak or mixed curves, or effect the other way; inactive = no such curve, though single readings can be large or run the other way; the % refers to the signal ratio)
In short: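 AR-bla HEK293 reporter cells; 4 h settle at 37C/5% CO2; compound + R1881 agonist, 16 h at 37C; LiveBLAzer B/G FRET substrate 2 h RT; fluorescence intensity read. qHTS format.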

Chain of Estrogen receptor (Homo sapiens) (P03372 whole entry, looked up): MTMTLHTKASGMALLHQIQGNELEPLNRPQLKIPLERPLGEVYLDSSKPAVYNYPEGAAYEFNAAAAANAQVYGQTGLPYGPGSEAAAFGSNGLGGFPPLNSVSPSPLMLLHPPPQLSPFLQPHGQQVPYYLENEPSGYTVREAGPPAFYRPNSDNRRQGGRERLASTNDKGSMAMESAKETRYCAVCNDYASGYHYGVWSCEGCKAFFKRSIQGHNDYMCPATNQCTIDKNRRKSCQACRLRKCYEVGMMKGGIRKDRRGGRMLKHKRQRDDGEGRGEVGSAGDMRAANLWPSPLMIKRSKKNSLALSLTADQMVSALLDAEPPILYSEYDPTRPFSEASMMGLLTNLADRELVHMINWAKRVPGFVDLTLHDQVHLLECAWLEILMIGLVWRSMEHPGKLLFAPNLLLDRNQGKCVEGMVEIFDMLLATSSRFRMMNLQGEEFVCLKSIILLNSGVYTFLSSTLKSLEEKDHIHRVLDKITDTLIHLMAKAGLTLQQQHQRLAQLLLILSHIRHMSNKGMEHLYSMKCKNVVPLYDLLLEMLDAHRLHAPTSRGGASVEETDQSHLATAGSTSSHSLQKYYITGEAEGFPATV
Chain of Aromatase (Homo sapiens) (P11511 whole entry, looked up): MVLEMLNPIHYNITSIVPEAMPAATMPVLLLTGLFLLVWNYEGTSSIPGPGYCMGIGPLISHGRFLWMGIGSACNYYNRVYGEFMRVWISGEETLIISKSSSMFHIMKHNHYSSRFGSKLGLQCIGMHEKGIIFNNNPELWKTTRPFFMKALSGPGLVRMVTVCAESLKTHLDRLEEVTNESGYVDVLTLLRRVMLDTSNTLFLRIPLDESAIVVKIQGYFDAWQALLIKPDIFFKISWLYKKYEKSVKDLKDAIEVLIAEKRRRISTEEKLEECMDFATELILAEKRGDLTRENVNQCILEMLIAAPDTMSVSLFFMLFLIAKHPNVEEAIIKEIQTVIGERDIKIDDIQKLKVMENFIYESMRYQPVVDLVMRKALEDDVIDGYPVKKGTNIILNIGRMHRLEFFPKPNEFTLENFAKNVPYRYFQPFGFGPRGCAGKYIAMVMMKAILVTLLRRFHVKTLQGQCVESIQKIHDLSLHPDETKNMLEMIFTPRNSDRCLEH
Chain of Androgen receptor (Homo sapiens) (P10275 whole entry, looked up): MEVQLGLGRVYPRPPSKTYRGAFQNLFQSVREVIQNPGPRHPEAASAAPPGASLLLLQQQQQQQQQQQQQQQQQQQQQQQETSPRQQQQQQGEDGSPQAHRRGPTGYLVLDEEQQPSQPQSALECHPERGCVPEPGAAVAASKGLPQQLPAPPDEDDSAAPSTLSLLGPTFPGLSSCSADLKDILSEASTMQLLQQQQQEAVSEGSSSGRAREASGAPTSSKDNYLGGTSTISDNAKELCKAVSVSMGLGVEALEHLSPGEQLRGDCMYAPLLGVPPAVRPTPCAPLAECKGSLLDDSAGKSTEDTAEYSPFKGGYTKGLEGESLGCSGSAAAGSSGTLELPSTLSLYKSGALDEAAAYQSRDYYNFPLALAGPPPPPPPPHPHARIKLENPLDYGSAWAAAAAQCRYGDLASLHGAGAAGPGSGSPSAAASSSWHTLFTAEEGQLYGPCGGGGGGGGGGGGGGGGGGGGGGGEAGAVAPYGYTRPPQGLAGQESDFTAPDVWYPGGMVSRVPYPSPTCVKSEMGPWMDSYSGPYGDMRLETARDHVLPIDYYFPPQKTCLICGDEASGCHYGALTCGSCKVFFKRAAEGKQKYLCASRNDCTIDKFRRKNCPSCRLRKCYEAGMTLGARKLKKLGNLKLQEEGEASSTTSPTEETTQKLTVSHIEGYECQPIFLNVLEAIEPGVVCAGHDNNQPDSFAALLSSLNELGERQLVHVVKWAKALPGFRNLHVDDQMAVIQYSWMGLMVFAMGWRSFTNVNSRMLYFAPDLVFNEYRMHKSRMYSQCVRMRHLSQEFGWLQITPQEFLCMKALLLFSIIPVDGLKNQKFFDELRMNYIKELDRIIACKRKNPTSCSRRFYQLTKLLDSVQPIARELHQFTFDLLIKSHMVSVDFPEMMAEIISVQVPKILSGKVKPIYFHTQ

COP(=O)(OC)OC(Br)C(Cl)(Cl)Br (centres undefined)
Potency [1]: inactive | Potency [2]: 30.7 µM (active) and 13.7 µM (active) | Potency [3]: 13.7 µM (active) | Potency [4]: inactive | Potency [5]: inactive | Potency [6]: 68.7 µM (active) and 61.1 µM (active) | Potency [7]: 54.5 µM (active) and 61.1 µM (active) | Potency [8]: 54.5 µM (active) and 48.6 µM (active) | Potency [9]: inactive | Potency [10]: inactive | Potency [11]: 61.7 µM [inconclusive] (active) and inactive | Potency [12]: inactive | Potency [13]: inactive | Potency (Aromatase (Homo sapiens)): 61.2 µM (active) and 61.1 µM (active) | Potency [14]: 48.6 µM (active)

CCC(C)(C)c1ccc(O)c(C(C)(C)CC)c1
Potency [1]: 19.3 µM (active) and 19.5 µM (active) | Potency [2]: 24.3 µM (active) | Potency [3]: 27.3 µM (active) | Potency [15]: 54.4 µM (active) | Potency [7]: 12.1 µM (active) and 13.7 µM (active) | Potency [8]: 12.1 µM (active) and 12.2 µM (active) | Potency [9]: inactive | Potency [16]: inactive | Potency [10]: inactive | Potency [11]: inactive | Potency [12]: inactive | Potency (Aromatase (Homo sapiens)): 60.4 µM (active) and 30.6 µM (active) | Potency [14]: 42.8 µM (active) and 27.3 µM (active)

C=CC(=O)NC(C)(C)CC(C)=O
Potency [1]: inactive | Potency [2]: inactive | Potency [3]: 54.5 µM (active) | Potency [15]: inactive | Potency [5]: inactive | Potency [7]: inactive | Potency [8]: inactive | Potency [9]: inactive | Potency [10]: inactive | Potency [11]: inactive | Potency [12]: inactive | Potency [17]: inactive | Potency [13]: inactive | Potency (Aromatase (Homo sapiens)): inactive | Potency [14]: inactive

CCC1CCC(=O)O1 (centres undefined)
Potency [1]: inactive | Potency [2]: inactive | Potency [3]: inactive | Potency [18]: inactive | Potency [5]: inactive | Potency [7]: inactive | Potency [8]: inactive | Potency [9]: inactive | Potency [10]: inactive | Potency [13]: inactive

CNC(=O)Oc1cccc(N=CN(C)C)c1
Potency [1]: inactive | Potency [2]: 54.5 µM (active) | Potency [3]: 54.5 µM (active) | Potency [15]: inactive | Potency [7]: inactive | Potency [9]: inactive | Potency [10]: inactive | Potency [11]: inactive | Potency [12]: inactive | Potency [13]: inactive | Potency (Aromatase (Homo sapiens)): inactive | Potency [14]: inactive

COc1ccc(C(=O)c2c(C)n(CCN3CCOCC3)c3ccccc23)cc1
Potency [1]: inactive | Potency [2]: 26.6 µM (active) | Potency [3]: 26.6 µM (active) | Potency [5]: inactive | Potency [7]: inactive | Potency [9]: inactive | Potency [10]: inactive | Potency (Aromatase (Homo sapiens)): inactive | Potency [14]: inactive

Cc1nc2ccccc2c(=O)n1-c1ccccc1Cl
Potency [1]: inactive | Potency [2]: 42.4 µM (active) | Potency [3]: 59.8 µM (active) | Potency [15]: inactive | Potency [5]: inactive | Potency [7]: 30 µM (active) | Potency [8]: inactive | Potency [9]: inactive | Potency [11]: inactive | Potency [12]: 33.6 µM (active) | Potency [17]: inactive | Potency (Aromatase (Homo sapiens)): inactive

ClCc1ccccc1Cl
Potency [1]: inactive | Potency [2]: inactive | Potency [3]: inactive | Potency [15]: inactive | Potency [19]: inactive | Potency [4]: inactive | Potency [5]: inactive | Potency [6]: inactive | Potency [7]: inactive | Potency [8]: inactive | Potency [9]: inactive | Potency [10]: inactive | Potency [13]: inactive | Potency (Aromatase (Homo sapiens)): inactive | Potency [14]: inactive

CCOC(=O)c1cn2nc(OP(=S)(OCC)OCC)cc2nc1C
Potency [1]: inactive | Potency [2]: 27.3 µM (active) | Potency [3]: 48.6 µM (active) | Potency [5]: inactive | Potency [7]: inactive | Potency [8]: inactive | Potency [9]: inactive | Potency [10]: inactive | Potency [11]: inactive | Potency [12]: inactive | Potency [17]: inactive | Potency [13]: inactive | Potency (Aromatase (Homo sapiens)): inactive | Potency [14]: inactive

O=C(Cc1ccccc1)OCCc1ccccc1
Potency [1]: inactive | Potency [2]: 68.6 µM (active) | Potency [18]: 61.1 µM (active) | Potency [15]: inactive | Potency [5]: inactive | Potency [7]: inactive | Potency [8]: inactive | Potency [9]: inactive | Potency [16]: inactive | Potency [10]: inactive | Potency [11]: inactive | Potency [12]: inactive | Potency [13]: inactive | Potency (Aromatase (Homo sapiens)): inactive | Potency [14]: inactive

CCCBr
Potency [1]: inactive | Potency [2]: inactive | Potency [3]: inactive | Potency [15]: inactive | Potency [5]: inactive | Potency [7]: inactive | Potency [8]: inactive | Potency [9]: inactive | Potency [16]: inactive | Potency [10]: inactive | Potency [11]: inactive | Potency [12]: inactive | Potency [13]: inactive | Potency (Aromatase (Homo sapiens)): inactive | Potency [14]: inactive

O=C([O-])c1ccccn1.O=C([O-])c1ccccn1.O=C([O-])c1ccccn1.[Cr+3]
Potency [1]: inactive | Potency [2]: inactive | Potency [3]: inactive | Potency [15]: inactive | Potency [5]: inactive | Potency [7]: inactive | Potency [8]: inactive | Potency [9]: inactive | Potency [16]: inactive | Potency [10]: inactive | Potency [11]: inactive | Potency [12]: inactive | Potency [13]: inactive | Potency (Aromatase (Homo sapiens)): inactive | Potency [14]: inactive

Cc1nnc(-c2ccccc2)c(=O)n1N
Potency [1]: inactive | Potency [2]: inactive | Potency [3]: inactive | Potency [15]: inactive | Potency [5]: inactive | Potency [7]: inactive | Potency [8]: inactive | Potency [9]: inactive | Potency [10]: inactive | Potency [13]: inactive | Potency (Aromatase (Homo sapiens)): inactive | Potency [14]: inactive

O=C(O)C(Cl)(Cl)Br
Potency [1]: inactive | Potency [2]: inactive | Potency [3]: inactive | Potency [15]: inactive | Potency [5]: inactive | Potency [7]: inactive | Potency [8]: inactive | Potency [9]: inactive | Potency [10]: inactive | Potency [13]: inactive | Potency (Aromatase (Homo sapiens)): inactive | Potency [14]: inactive

CCCCCCCCCCCCN=C(N)N
viability change, negative = cytotoxic [1]: -13.6% [at 3.15 µM] (inactive) | Potency [2]: 0.845 µM (active) | Potency [3]: 1.89 µM (active) | Potency [18]: 1.06 µM (active) | viability change, negative = cytotoxic [5]: -10.3% [at 3.79 µM] (inactive) | activity change, negative = cytotoxic [7]: -13.9% [at 3.79 µM] (inactive) | activation [9]: -1.59% [at 3.63 µM] (inactive) | activity change, negative = cytotoxicity [13]: -12.7% [at 3.79 µM] (inactive) | activity, negative = inhibition (Aromatase (Homo sapiens)): -1.41% [at 3.79 µM] (inactive) | activity change, negative = cytotoxicity [14]: -14.3% [at 3.79 µM] (inactive)
